We go through seven compounds from PubChem BioAssay (Tox21).

Values without a mark were called inactive. Results filed as inconclusive are left out. Activity calls are given as the source filed them. Unless noted, calls follow the shape of the dose curve; as a rule, active = well fitted curve in the direction sought with a large enough effect in the repeat runs; inconclusive = weak or mixed curves; inactive = no such curve, though single readings can be large; an effect the other way counts as inactive or inconclusive.

A short description of experiment [1]: qHTS assay to identify small molecule agonists of the TGF-beta/Smad signaling pathway - cell viability counter screen (AID 1346829). Also: top concentration of the series differs between compounds; nearly all actives have a fitted effect of over 45% in size. The method, boiled down: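 Compound-treated SBE-bla HEK 293T cells (5 hr, 37 C) were assessed for viability with CellTiter-Glo in parallel with the reporter read.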
Background: Quantitative high-throughput screening tests each substance at several concentrations.

Experiment [2] can be described thus: qHTS assay to identify small molecule agonists of the TGF-beta/Smad signaling pathway (AID 1346859; active = well fitted activation curve with a large enough effect in the signal ratio in the repeat runs, not every such curve was filed as active; the % refers to the signal ratio; also: series mostly up to about 77 µM). The method, boiled down:
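SBE-bla HEK293T cells plated overnight, then compound exposure for 5 h at 37 C. Beta-lactamase reporter read with LiveBLAzer B/G FRET substrate after 2 h at room temperature, fluorescence at 405 nm excitation, 460/530 nm emission.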

Experiment [3] can be described thus: Human pregnane X receptor (PXR) small molecule agonists, qHTS cell viability counter screen (AID 1346977). Also: nearly all actives have a fitted effect of over 50% in size. The method in brief:
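PXR-Luc HepG2 cells (2,000/well, 5% charcoal-stripped FBS) preincubated 5 hr, then exposed to compounds 24 hr at 37 C. Viability read in the same wells by CellTiter-Fluor fluorescence, reagent added at 23 hr, 1 hr incubation.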

A short description of experiment [4]: Caspase-3/7 induction in HepG2 cells by small molecules, qHTS assay (AID 1346978). Also: nearly all actives have a fitted effect of over 15% in size. The method in brief: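 Wild-type HepG2 cells, 2,000/well, settled 5 hr at 37 C and 5% CO2, then compound-treated for 17 hr; caspase-3/7 activity read by luminescent Caspase-Glo 3/7 after 30 min at room temperature.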
Experiment [5] is described as follows: Caspase-3/7 induction in CHO-K1 cells by small molecules, qHTS assay (AID 1346980). Also: nearly all actives have a fitted effect of over 15% in size. The method, boiled down: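 Wild-type CHO-K1 cells exposed to compounds for 17hr at 37 C, 5% CO2. Caspase-3/7 activity then measured by Caspase-Glo 3/7 luminescence after 30min at room temperature.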
A short description of experiment [6]: Caspase-3/7 induction in HepG2 cells by small molecules, qHTS cell viability counter screen (AID 1346981). Also: series mostly up to about 92 µM; nearly all actives have a fitted effect of over 30% in size. The method, boiled down:
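Treatment of HepG2 cells with DMSO-delivered compounds ran 16 hr at 37 C following a 5-hr pre-incubation of 2,000 cells/well. CellTiter-Fluor fluorescence, read after 1 hr, served as the viability measure in a qHTS format.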

Experiment [7] addresses Nuclear receptor subfamily 1 group I member 2 (Rattus norvegicus) (UniProt Q9R1A7). Put plainly: Rat pregnane X receptor (rPXR) activation by small molecules, qHTS assay (AID 1346983). Also: nearly all actives have a fitted effect of over 20% in size. The conditions noted are these: rPXR luciferase reporter cells, One-Glo luminescence, 24 h; stronger effect = higher value. The method, boiled down:
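Cell-based rPXR activation assay: rPXR cells, 2,000 per well, rested 5hr at 37 C, then exposed to compounds in DMSO for 24 hr at 37 C. Luciferase activity read by One-Glo luminescence after 30 min at room temperature.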

Experiment [8] deals with Cytochrome P450 2C19 (Homo sapiens) (UniProt P33261). Briefly: Cytochrome P450 Family 2 Subfamily C Member 19 (CYP2C19) small molecule antagonists: luciferase reporter qHTS assay (AID 1671197). Also: nearly all actives have a fitted effect of over 65% in size. Also: potency is read from the fitted curve at half-maximal effect. The method in brief:
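P450-Glo CYP2C19 screening system; proluciferin substrate; DMSO compound stocks; 10 min RT preincubation; NADPH regeneration, 1 h at 37C; luciferin detection reagent, 20 min RT; luminescence as RLU.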
(In general: Reporter assays use an easily measured gene product as a stand-in for the process of interest.)

Experiment [9] concerns the target Cytochrome P450 2C9 (Homo sapiens) (UniProt P11712). Briefly: Cytochrome P450 Family 2 Subfamily C Member 9 (CYP2C9) small molecule antagonists: luciferase reporter qHTS assay (AID 1671198). Also: nearly all actives have a fitted effect of over 50% in size. Also: potency is read from the fitted curve at half-maximal effect. The method in brief:
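P450-Glo proluciferin substrate with CYP2C9 enzyme; 10 min RT preincubation, then NADPH regeneration 1 h at 37C; luciferin detection reagent 20 min RT, luminescence in relative luminescence units.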

The target of experiment [10] is Cytochrome P450 1A2 (Homo sapiens) (UniProt P05177). Briefly: Cytochrome P450 Family 1 Subfamily A Member 2 (CYP1A2) small molecule antagonists: luciferase reporter qHTS assay (AID 1671199). Also: nearly all actives have a fitted effect of over 50% in size. Also: potency is read from the fitted curve at half-maximal effect. The method in brief:
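Read-out is luminescence from luciferin detection reagent (20 min) proportional to CYP1A2 activity; compounds in DMSO preincubated 10 min with enzyme and proluciferin substrate, then NADPH regeneration solution, 1 h, room temperature.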

The target in experiment [11] is Voltage-gated inwardly rectifying potassium channel KCNH2 (Homo sapiens) (UniProt Q12809). Put plainly: Human Ether-a-go-go-Related Gene (hERG) channel small molecule antagonists: fluorescence cell-based qHTS assay (AID 1671200).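 Also: hERG-expressing U2OS cells given a thallium stimulus after FluxOR II dye loading; series mostly up to about 77 µM; nearly all actives have a fitted effect of over 50% in size.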 The method in brief:
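hERG-U2OS cells plated overnight at 37 C, loaded with FluxOR II dye 1 h at RT in dark; after 10 min, thallium stimulus added. Fluorescence (480/540 nm) read kinetically for 2 min at 1 s intervals.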
(The hERG channel carries a current that helps repolarise heart muscle cells.)

Experiment [12] concerns the target Nuclear receptor subfamily 1 group I member 2 (Homo sapiens) (UniProt O75469). Briefly: Human pregnane X receptor (PXR) small molecule agonists, qHTS assay (AID 1346982). Also: nearly all actives have a fitted effect of over 35% in size. The method in brief:
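Stable HepG2 line reporting PXR-mediated CYP3A4 expression via luciferase. Treatment: 24 hr with compounds in DMSO at 37 C. Detection: ONE-Glo luminescence.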

In experiment [13] the target is Cytochrome P450 2D6 (Homo sapiens) (UniProt P10635). Briefly: Cytochrome P450 Family 2 Subfamily D Member 6 (CYP2D6) small molecule antagonists: luciferase reporter qHTS assay (AID 1671196). The method, boiled down: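 Chemicals tested for interference with CYP2D6 activity; proluciferin substrate, NADPH regeneration, 1 h at room temperature, luminescent detection.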

The target in experiment [14] is Cytochrome P450 3A4 (Homo sapiens) (UniProt P08684). Briefly: Cytochrome P450 Family 3 Subfamily A Member 4 (CYP3A4) small molecule antagonists: luciferase reporter qHTS assay (AID 1671201). The method in brief:
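P450-Glo CYP3A4 luminescent assay: compounds preincubated 10 min at room temperature with enzyme and proluciferin substrate, NADPH regeneration added, 1 h room-temperature reaction, stopped with luciferin detection reagent; luminescence read after 20 min. Ketoconazole positive control.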

The target of experiment [15] is Nuclear receptor subfamily 1 group I member 2 (Homo sapiens) (UniProt O75469). Put plainly: CYP3A4 induction through human pregnane X receptor (PXR) by small molecules, qHTS assay (AID 1346984). Also: nearly all actives have a fitted effect of over 40% in size. The method, boiled down:
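After 24 h at 37C with compound, DPX-2 cells (HepG2, co-transfected PXR response element and CYP3A4 promoter-luciferase) got 3uM final P450-Glo Luciferin-IPA for 3 h; One-Glo luminescence followed.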

Experiment [16] shares this target. Put plainly: Human pregnane X receptor (PXR) activation by small molecules, qHTS assay (AID 1346985). Also: nearly all actives have a fitted effect of over 40% in size. The method in brief:
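DPX-2 cells (HepG2 co-transfected with a PXR response element and a CYP3A4-promoter luciferase construct) were seeded at 2,000 per well, rested 5 hr at 37C, then exposed to DMSO-dissolved compounds for 24 hr. Activation was read as luciferase luminescence.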

Experiment [17] concerns the target Thyrotropin-releasing hormone receptor (Homo sapiens) (UniProt P34981). Briefly: qHTS assay to identify small molecule antagonists of the thyrotropin-releasing hormone receptor (TRHR) signaling pathway (AID 1346877; active = well fitted inhibition curve with a large enough effect in the repeat runs, not every such curve was filed as active; also: series mostly up to about 51 µM). The method in brief: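 Overnight-plated (18 h, 37 °C) HEK293 cells expressing TRHR were dye-loaded 2 h, treated with compound, then stimulated with TRH at 1 nM final. Fluorescence intensity was captured every second for 3 min.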

For experiment [18] the target is unchanged. Briefly: qHTS assay to identify small molecule agonists of the thyrotropin-releasing hormone receptor (TRHR) signaling pathway (AID 1346891; calls by dose curve; also: series mostly up to about 58 µM). The method in brief: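 HEK293 cells expressing TRHR plated 18 h at 37 C/5% CO2, calcium dye-loaded 2 h at 37 C, then compound added (agonist mode); kinetic calcium fluorescence read 3 min at 1 s intervals; 15 concentrations in triplicate.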

Experiment [19] in a line: Caspase-3/7 induction in CHO-K1 cells by small molecules, qHTS cell viability counter screen (AID 1346979). Also: nearly all actives have a fitted effect of over 35% in size. The method in brief:
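Wild-type CHO-K1 cells (1,500/well) treated with compound after 5 h plating; after 16 h at 37C, viability read as CellTiter-Fluor fluorescence following 1 h reagent incubation, in the same wells as the caspase read.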
% is scaled to controls: 0 for no effect and ±100 for the full control effect.

Chain of Nuclear receptor subfamily 1 group I member 2 (Homo sapiens) (O75469 whole entry, looked up): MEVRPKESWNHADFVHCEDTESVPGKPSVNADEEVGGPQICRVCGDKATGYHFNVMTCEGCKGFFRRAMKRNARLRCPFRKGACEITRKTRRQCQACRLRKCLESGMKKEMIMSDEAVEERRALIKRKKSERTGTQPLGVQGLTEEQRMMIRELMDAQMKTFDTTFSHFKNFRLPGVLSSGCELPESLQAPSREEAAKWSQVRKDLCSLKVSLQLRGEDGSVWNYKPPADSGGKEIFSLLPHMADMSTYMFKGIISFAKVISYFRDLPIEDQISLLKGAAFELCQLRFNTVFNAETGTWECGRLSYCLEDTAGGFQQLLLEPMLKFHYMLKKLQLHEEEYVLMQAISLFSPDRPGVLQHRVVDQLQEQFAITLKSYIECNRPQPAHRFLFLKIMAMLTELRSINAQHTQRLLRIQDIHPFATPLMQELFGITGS
Chain of Cytochrome P450 2C19 (Homo sapiens) (P33261 whole entry, looked up): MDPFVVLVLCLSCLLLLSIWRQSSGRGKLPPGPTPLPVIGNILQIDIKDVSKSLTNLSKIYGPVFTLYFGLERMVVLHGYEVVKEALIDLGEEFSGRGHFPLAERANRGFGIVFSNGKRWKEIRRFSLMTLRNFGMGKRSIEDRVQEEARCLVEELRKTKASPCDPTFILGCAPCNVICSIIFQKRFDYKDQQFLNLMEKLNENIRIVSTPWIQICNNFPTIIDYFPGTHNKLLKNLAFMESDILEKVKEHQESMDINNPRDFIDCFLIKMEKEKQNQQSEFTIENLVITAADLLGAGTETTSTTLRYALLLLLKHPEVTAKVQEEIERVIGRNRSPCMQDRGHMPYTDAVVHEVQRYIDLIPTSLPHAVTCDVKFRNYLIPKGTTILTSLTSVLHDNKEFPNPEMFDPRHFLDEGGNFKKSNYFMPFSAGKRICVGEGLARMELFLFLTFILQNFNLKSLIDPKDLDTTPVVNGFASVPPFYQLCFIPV
Chain of Cytochrome P450 3A4 (Homo sapiens) (P08684 whole entry, looked up): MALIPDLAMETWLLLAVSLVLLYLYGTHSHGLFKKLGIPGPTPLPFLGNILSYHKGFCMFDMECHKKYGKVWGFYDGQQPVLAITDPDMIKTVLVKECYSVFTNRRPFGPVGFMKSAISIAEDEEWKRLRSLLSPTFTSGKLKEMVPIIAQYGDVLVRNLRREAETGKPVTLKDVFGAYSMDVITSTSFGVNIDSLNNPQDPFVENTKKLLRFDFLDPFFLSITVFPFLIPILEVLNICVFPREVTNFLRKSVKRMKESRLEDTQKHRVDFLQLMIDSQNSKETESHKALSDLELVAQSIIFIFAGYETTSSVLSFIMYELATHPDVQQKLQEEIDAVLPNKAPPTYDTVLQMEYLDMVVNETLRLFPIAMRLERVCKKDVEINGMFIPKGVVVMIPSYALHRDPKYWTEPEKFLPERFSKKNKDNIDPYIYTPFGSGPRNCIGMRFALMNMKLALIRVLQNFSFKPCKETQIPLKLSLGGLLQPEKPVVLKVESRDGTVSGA
Chain of Cytochrome P450 2D6 (Homo sapiens) (P10635 whole entry, looked up): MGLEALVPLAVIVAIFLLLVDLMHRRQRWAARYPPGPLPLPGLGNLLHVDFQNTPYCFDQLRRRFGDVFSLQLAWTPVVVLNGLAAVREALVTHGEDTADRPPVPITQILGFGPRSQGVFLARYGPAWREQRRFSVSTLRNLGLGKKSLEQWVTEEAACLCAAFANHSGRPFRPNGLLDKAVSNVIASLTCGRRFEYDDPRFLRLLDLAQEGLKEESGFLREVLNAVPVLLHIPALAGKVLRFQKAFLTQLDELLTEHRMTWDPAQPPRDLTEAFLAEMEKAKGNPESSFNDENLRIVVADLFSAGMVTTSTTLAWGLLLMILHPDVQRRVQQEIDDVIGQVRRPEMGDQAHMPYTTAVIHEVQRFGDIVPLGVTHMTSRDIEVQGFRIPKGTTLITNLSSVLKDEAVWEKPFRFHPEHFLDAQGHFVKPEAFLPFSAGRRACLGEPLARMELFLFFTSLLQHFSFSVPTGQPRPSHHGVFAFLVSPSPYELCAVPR
Chain of Cytochrome P450 2C9 (Homo sapiens) (P11712 whole entry, looked up): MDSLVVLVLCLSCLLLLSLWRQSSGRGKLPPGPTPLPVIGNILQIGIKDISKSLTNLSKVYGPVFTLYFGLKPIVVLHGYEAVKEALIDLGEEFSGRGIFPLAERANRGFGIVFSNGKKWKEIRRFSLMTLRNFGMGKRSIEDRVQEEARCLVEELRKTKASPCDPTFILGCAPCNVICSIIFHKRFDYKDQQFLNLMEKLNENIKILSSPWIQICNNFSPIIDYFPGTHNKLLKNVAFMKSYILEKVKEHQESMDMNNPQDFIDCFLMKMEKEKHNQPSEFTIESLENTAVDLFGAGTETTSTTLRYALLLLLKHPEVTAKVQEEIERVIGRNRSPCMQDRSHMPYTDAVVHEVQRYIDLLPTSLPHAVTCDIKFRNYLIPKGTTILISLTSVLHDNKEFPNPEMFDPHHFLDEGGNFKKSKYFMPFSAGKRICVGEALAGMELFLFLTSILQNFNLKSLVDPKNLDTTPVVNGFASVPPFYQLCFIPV
Chain of Voltage-gated inwardly rectifying potassium channel KCNH2 (Homo sapiens) (Q12809 whole entry, looked up): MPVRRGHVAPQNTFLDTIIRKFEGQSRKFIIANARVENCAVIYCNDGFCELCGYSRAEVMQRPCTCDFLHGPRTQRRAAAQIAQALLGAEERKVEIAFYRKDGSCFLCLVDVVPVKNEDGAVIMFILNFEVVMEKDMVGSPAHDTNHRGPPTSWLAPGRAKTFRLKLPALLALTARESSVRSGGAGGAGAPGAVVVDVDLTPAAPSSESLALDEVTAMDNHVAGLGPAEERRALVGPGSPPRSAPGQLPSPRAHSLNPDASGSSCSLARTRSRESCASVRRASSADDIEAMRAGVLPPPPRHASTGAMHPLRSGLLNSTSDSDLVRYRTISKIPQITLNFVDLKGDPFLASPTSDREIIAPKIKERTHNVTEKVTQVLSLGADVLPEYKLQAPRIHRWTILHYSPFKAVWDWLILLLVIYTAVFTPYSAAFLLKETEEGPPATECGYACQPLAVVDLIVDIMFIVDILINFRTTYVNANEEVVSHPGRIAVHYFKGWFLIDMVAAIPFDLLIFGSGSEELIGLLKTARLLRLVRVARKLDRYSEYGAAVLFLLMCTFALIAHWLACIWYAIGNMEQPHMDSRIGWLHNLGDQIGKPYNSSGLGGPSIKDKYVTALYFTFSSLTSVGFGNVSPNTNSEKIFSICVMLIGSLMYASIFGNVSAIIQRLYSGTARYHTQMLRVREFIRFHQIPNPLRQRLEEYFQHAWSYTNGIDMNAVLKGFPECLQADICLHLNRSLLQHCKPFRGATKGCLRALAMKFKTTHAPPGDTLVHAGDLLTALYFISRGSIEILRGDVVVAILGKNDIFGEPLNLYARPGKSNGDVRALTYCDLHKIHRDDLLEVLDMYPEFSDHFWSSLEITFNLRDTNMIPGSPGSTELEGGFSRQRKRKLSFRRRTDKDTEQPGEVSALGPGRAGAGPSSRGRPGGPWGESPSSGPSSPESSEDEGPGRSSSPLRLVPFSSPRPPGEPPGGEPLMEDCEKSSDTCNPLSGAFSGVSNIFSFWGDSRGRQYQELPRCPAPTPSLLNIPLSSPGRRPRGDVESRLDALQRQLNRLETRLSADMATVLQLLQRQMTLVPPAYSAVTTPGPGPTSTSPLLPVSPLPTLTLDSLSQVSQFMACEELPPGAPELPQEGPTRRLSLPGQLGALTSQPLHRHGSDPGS
Chain of Nuclear receptor subfamily 1 group I member 2 (Rattus norvegicus) (Q9R1A7 whole entry, looked up): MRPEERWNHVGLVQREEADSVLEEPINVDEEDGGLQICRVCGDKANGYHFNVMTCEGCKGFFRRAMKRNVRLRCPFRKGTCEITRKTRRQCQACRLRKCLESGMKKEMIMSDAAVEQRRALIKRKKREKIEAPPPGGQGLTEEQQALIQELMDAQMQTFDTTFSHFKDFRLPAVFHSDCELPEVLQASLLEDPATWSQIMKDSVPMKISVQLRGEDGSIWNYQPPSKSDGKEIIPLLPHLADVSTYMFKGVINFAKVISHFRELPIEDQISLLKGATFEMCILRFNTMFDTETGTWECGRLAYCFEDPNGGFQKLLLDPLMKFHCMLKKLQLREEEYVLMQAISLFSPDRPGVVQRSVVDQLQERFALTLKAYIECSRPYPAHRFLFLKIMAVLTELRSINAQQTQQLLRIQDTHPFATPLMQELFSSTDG
Chain of Cytochrome P450 1A2 (Homo sapiens) (P05177 whole entry, looked up): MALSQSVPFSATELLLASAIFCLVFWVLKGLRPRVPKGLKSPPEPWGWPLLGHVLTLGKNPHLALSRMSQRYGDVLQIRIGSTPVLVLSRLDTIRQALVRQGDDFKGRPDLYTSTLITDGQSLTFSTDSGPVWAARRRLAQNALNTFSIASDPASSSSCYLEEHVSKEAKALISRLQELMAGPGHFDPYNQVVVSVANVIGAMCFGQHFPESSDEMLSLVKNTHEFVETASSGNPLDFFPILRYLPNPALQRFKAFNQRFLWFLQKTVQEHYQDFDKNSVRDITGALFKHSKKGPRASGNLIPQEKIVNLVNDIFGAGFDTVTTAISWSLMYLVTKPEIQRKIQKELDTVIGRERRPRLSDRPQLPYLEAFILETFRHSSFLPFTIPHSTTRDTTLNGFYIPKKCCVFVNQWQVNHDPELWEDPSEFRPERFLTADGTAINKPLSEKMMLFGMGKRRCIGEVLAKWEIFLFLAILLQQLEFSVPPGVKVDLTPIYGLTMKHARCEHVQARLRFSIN
Chain of Thyrotropin-releasing hormone receptor (Homo sapiens) (P34981 whole entry, looked up): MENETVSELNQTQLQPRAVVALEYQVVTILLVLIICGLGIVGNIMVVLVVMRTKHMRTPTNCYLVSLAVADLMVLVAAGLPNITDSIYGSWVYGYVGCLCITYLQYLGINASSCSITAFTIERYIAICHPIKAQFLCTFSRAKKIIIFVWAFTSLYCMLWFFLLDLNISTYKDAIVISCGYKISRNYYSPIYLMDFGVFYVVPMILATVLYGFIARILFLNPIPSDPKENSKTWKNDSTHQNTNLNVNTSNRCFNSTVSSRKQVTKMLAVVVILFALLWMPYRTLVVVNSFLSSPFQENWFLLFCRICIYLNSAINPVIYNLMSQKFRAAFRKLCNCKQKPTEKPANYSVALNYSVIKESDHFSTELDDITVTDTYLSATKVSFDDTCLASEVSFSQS

Turning to `COc1c2occc2c(OC)c2c(=O)cc(C)oc12`, the outcome in experiment [1], in experiment [2], in experiment [3], in experiment [4], in experiment [5] and in experiment [6] was inactive. Besides, the max activation in experiment [7] was -1.72%. Further, the Potency is 3.47 µM (active) in experiment [8], 12.3 µM (active) in [9] and 0.144 µM (active) in experiment [10]. Also, the Potency result in experiment [11] is “inactive”.

As to `C=CC(=O)CCCCC`, the compound was classed as inactive in [1], in experiment [2], in [3], in [4], in experiment [5] and in experiment [6]. For the same compound, the Potency result in experiment [12], in [13], in [9], in [10], in [11] and in [14] was “inactive” each time.

As for `Nc1nc(-c2ccccc2)c(Br)c(=O)[nH]1`, the outcome in experiment [1], in experiment [2], in experiment [3], in experiment [4], in experiment [5] and in experiment [6] was inactive. Moreover, the Potency result in experiment [12], in experiment [15], in [16], in experiment [13], in experiment [8] and in experiment [9] was “inactive” each time. Moreover, the Potency result in experiment [10] and in [14] was “inactive” throughout. For the same compound, the max activation in [7] is -0.177%.

For `CC1CCc2c(N3CCC(O)CC3)c(F)cc3c(=O)c(C(=O)O)cn1c23` (centres undefined), the call in experiment [1], in experiment [17], in experiment [18], in experiment [3], in [4] and in [5] was inactive. Moreover, the result in experiment [6] was inactive. Besides, the Potency entry in experiment [19], in [12], in [15], in experiment [16], in experiment [13] and in experiment [10] was “inactive” throughout. In addition, the Potency entry in [11] and in experiment [14] was “inactive” throughout. For the same compound, in experiment [7], the max activation is -2.67%.

Take `CC1(C)Oc2ccc(C#N)cc2[C@@H](N2CCCC2=O)[C@@H]1O`: the outcome in experiment [1], in experiment [2], in experiment [4] and in experiment [6] was inactive. Moreover, the Potency entry in [19], in [12], in [15], in experiment [16], in [13] and in [8] was “inactive” in each case. Further, the Potency entry in experiment [11] and in experiment [14] was “inactive” in each case. In addition, the max activation in [7] was 0.645%.

In the case of `COc1ccc(CCO)cc1`, the compound was called inactive in experiment [1], in [2], in [3], in experiment [4], in experiment [5] and in [6]. The Potency entry in experiment [12], in experiment [13], in experiment [11] and in [14] was “inactive” in each case. The Potency in [8] is 71 µM (active); in [9] it was 79.6 µM (active); in [10], 63.3 µM (active).

`NCC1(Cc2noc(=O)[nH]2)CCCCC1`: the call in experiment [1], in [2], in experiment [3], in experiment [4] and in [6] was inactive. Besides, the Potency result in experiment [12], in experiment [13], in [11] and in experiment [14] was “inactive” throughout.
